In PubChem BioAssay (Tox21):
Activity calls are given as the source filed them. The call rests on the fitted dose curve; in most records, active means well fitted curve in the direction sought with a large enough effect in the repeat runs; inconclusive means weak or mixed curves; inactive means flat fitted curve, though single readings scatter.

Assay: qHTS assay to test for compound auto fluorescence at 535 nm (green) in HEK293 cells (AID 720680)
Settings: green autofluorescence 485/535 nm; series mostly up to 46 µM; fluorescence, % of fluorescein: at the top concentration
Text: U.S. Tox21 Program National Center for Advancing Translational Sciences [NCATS] NIH Chemical Genomics Center [NCGC] U.S. Environmental Protection Agency [EPA] National Institutes of Environmental Health Sciences [NIEHS] National Toxicology Program [NTP] U.S. Food and Drug Administration [FDA] Tox21 Assay Overview: Compound auto fluorescence often interferes with screening of the compound library against various biological targets and signaling pathways. Some of these compounds may have fluorophoric properties. Such properties may interfere with the assay outputs resulting in false positives and/or negatives. To decrease such complications and ensure the compound activities are relevant in terms of biological response, the Tox21 10K compound library was screened for auto fluorescence. From the fluorophores used as reporter signals in our screening assays, the auto fluorescence equivalencies of compounds against three fluorophores have been evaluated: Triamterene, Fluorescein and Rose Bengal sodium for blue, green and red fluorescence, respectively. The fluorescence intensities were measured using Excitation/Emission wavelengths at 405/460nm, 485/535nm and 540/590nm for blue, green and red labels, respectively. This assay includes the green fluorescence data.
Tox21 Assay Protocol Summary: 2,000 HEK293 cells in 5 uL of culture medium containing 10% dialyzed FBS per well were dispensed into black wall/clear bottom 1536-well plates using a Multidrop Combi Dispenser (Thermo Scientific). The assay plates were incubated for 4-5 hr at 37C to allow cell attachment to the well bottom, followed by the transfer of 23 nL compound or DMSO vehicle by a pintool work station (Kalypsys, San Diego, CA). After the assay plates were incubated overnight at 37C and 5% CO2, fluorescence intensities in the assay plates were measured by an Envision (PerkinElmer, Shelton, CT) plate reader using three labels for measuring blue, green and red fluorescence at […] 460, 535 and 590nm respectively.
On the % scale 0 is the no-effect control and ±100 the full control effect.

| SMILES | fluorescence, % of fluorescein | Potency |
| --- | --- | --- |
| CO[C@H]1[C@@H](O)C[C@H](O[C@H]2[C@@H](O)C[C@H](O[C@H]3[C@@H](O)C[C@H](O[C@H]4CC[C@@]5(C)[C@H](CC[C@@H]6[C@@H]5C[C@@H](O)[C@]5(C)[C@@H](C7=CC(=O)OC7)CC[C@]65O)C4)O[C@@H]3C)O[C@@H]2C)O[C@@H]1C | -0.0844% (inactive) |  |
| CCC1C(C)=NN=C(c2ccc(OC)c(OC)c2)c2cc(OC)c(OC)cc21 (stereo not given) | -0.0111% (inactive) |  |
| OC(c1ccccc1)(c1ccccc1)C1CN2CCC1CC2 (stereo not given) | -0.303% (inactive) |  |
| CN=C1CN(O)C(c2ccccc2)=c2cc(Cl)ccc2=N1 |  | inactive |
| CN(C)[C@H](Cc1ccccc1)c1ccccc1 | 0.0012% (inactive) |  |
| CCCCCCCCCC(=O)O[C@H]1CC[C@H]2[C@@H]3CCC4=CC(=O)CC[C@]4(C)[C@H]3CC[C@]12C | -0.0584% (inactive) |  |
| C[C@]12CC[C@H]3[C@@H](CCC4=C(O)C(=O)CC[C@@H]43)[C@@H]1CC[C@@H]2OC(=O)CCC1CCCC1 | 0.0231% (inactive) |  |
| C=CCN1CC[C@]23c4c5ccc(O)c4O[C@H]2[C@@H](O)C=C[C@H]3[C@H]1C5 | 0.091% (inactive) |  |
| C[N+]1([O-])[C@@H]2CC(OC(=O)[C@H](CO)c3ccccc3)C[C@H]1[C@@H]1O[C@@H]12 (stereo not given in full) |  | inactive |
| C[C@]12C=CC(=O)C=C1CC[C@@H]1[C@@H]2CC[C@]2(C)OC(=O)CC[C@@H]12 | -0.089% (inactive) |  |
| CC(N)Cc1ccc(O)cc1 (stereo not given) | 0.013% (inactive) |  |
| C#CC(C)(O)CC (stereo not given) | 0.0985% (inactive) |  |
| [S]=[Sb](=[S])[S][Sb](=[S])=[S] | 0.0155% (inactive) |  |
| CCNCC(O)c1cccc(O)c1 (stereo not given) | 0.012% [at 18.6 µM] (inactive) |  |
| CCOC(=O)C1(c2ccccc2)CCCN(C)CC1 (stereo not given) | 0.173% (inactive) |  |
| CC(C)NC(C)Cc1ccc(I)cc1 (stereo not given) | 0.181% (inactive) |  |
| Cc1nnc2n1-c1ccc(Cl)cc1C(c1ccccc1Cl)=NC2 | -0.0088% (inactive) |  |
| C[C@]12C[C@H]3S[C@H]3C[C@@H]1CC[C@@H]1[C@@H]2CC[C@]2(C)[C@@H](O)CC[C@@H]12 | 0.11% [at 18.6 µM] (inactive) |  |
| O=[N+]([O-])c1cc(I)c(O)c(I)c1 | -0.0587% (inactive) |  |
| C[C@]12CC[C@H]3[C@@H](CCC4=C(Cl)C(=O)CC[C@@]43C)[C@@H]1CC[C@@H]2O | 0.103% (inactive) |  |

| SMILES | fluorescence, % of fluorescein | Potency |
| --- | --- | --- |
| CC(C)(C)c1ccc(O)cc1 |  | inactive |
| ClC1=C(Cl)[C@]2(Cl)[C@@H]3[C@@H](Cl)[C@H]4O[C@H]4[C@@H]3C1(Cl)C2(Cl)Cl | -0.0514% [at 91.3 µM] (inactive) |  |
| CCC1(c2ccccc2)C(=O)NC(=O)N(C(=O)c2ccccc2)C1=O (stereo not given) | 0.0008% (inactive) |  |
| CC(C)(O)[C@@H]1[C@H]2OC(=O)[C@@H]1[C@]1(O)C[C@H]3O[C@]34C(=O)O[C@H]2[C@]14C |  | inactive |
| CC(N)Cc1ccc2c(c1)OCO2 (stereo not given) | -0.0417% (inactive) |  |
| CN1[C@H]2CC[C@@H]1[C@@H](C(=O)O)[C@@H](OC(=O)c1ccccc1)C2 |  | inactive |
| O=P(O)(O)C(Cl)(Cl)P(=O)(O)O | -0.145% (inactive) |  |
| CNC(C)C(O)c1ccc(O)cc1 (stereo not given) |  | inactive |
| CN(C)CCCCCCN(C)C (tested in a mixture with another compound) | 0.115% (inactive) |  |
| CCCCCCC(=O)O[C@H]1CC[C@H]2[C@@H]3CC[C@H]4CC(=O)C=C(C)[C@]4(C)[C@H]3CC[C@]12C | -0.0797% (inactive) |  |
| CCC1(c2cnc[nH]2)Cc2ccccc2C1 |  | inactive |
| CN[C@H]1C[C@@H](N)[C@H](O)[C@@H](O[C@@H]2O[C@H](CO)[C@H](O)[C@@H]3OC4(O[C@H]23)O[C@H](C(N)CO)[C@H](O)[C@H](O)[C@H]4O)[C@@H]1O (stereo not given in full) |  | inactive |
| Cc1ccc2ccccc2c1C |  | inactive |
| CN1C(=O)CC(=O)N(c2ccccc2)c2cc(Cl)ccc21 | 0.158% (inactive) |  |
| CC(=O)Oc1ccc2c3c1O[C@H]1[C@@H](OC(C)=O)C=C[C@H]4[C@@H](C2)N(C)CC[C@@]341 |  | inactive |
| CNC(=O)OCC[N+](C)(C)C | -0.126% (inactive) |  |
| C[C@@H](Cc1ccccc1)N(C)C | -0.0154% (inactive) |  |
| C[C@@H]1[C@H]2Cc3ccc(O)cc3[C@]1(C)CCN2C | -0.0658% [at 95.7 µM] (inactive) |  |
| CCCC(C)C1(CC)C(=O)NC(=O)NC1=O (stereo not given) | 0.156% (inactive) |  |
| Cc1cccc(C(C)c2cnc[nH]2)c1C (stereo not given) | -0.0065% (inactive) |  |
